Data reported in PubChem BioAssay (NCI).
The panel holds about 83,000 compounds, 20% with a hit somewhere; the sample as a whole holds those more often.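 Assay: single dose, 48 h. Readout: percent growth (0 = no net growth; negative = cell death). Active: <10.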 Values without a mark were called inactive. The source made the active and inactive calls.

Legend:
Test in all cases: NCI-60 one-dose screen, 48 h (100 = growth as untreated, 0 = no growth, -100 = all killed)
Conditions in all cases: 10 µM unless noted
HCT-15 colon = tested on: HCT-15 colon
SNB-75 CNS = tested on: SNB-75 CNS
U251 CNS = tested on: U251 CNS
PC-3 prostate = tested on: PC-3 prostate
SK-MEL-5 melanoma = tested on: SK-MEL-5 melanoma
UACC-62 melanoma = tested on: UACC-62 melanoma
LOX IMVI melanoma = tested on: LOX IMVI melanoma
SK-MEL-28 melanoma = tested on: SK-MEL-28 melanoma
SK-MEL-2 melanoma = tested on: SK-MEL-2 melanoma
EKVX NSCLC = tested on: EKVX NSCLC
UO-31 renal = tested on: UO-31 renal
TK-10 renal = tested on: TK-10 renal
ACHN renal = tested on: ACHN renal
CAKI-1 renal = tested on: CAKI-1 renal
A498 renal = tested on: A498 renal
CCRF-CEM leukemia = tested on: CCRF-CEM leukemia
SNB-19 CNS = tested on: SNB-19 CNS
SN12C renal = tested on: SN12C renal
MOLT-4 leukemia = tested on: MOLT-4 leukemia

Compound	growth (HCT-15 colon)	growth (SNB-75 CNS)	growth (U251 CNS)	growth (PC-3 prostate)	growth (SK-MEL-5 melanoma)	growth (UACC-62 melanoma)	growth (LOX IMVI melanoma)	growth (SK-MEL-28 melanoma)	growth (SK-MEL-2 melanoma)	growth (EKVX NSCLC)	growth (UO-31 renal)	growth (TK-10 renal)	growth (ACHN renal)	growth (CAKI-1 renal)	growth (A498 renal)	growth (CCRF-CEM leukemia)	growth (SNB-19 CNS)	growth (SN12C renal)	growth (MOLT-4 leukemia)
CC1(C)CC[C@]23CC[C@]4(C)[C@H](CC[C@@H]5[C@@]6(C)CCNCC(C)(C)[C@@H]6CC[C@]54C)[C@H]2[C@H]1OC3	54.2%	96.8%	70%	65.8%	96.2%	94.4%	83.8%	99.9%	99.1%	109%	99.5%	108%	106%	93.9%	117%	70.8%	–	–	–
CN(C)CCCn1c2c(c3cnccc3c1=O)C(=O)c1ccccc1-2	-3.54% (active)	10.6%	0.151% (active)	-5.36% (active)	-75.8% (active)	-64.6% (active)	-44.9% (active)	-28.1% (active)	-13.5% (active)	40.9%	-39% (active)	3.67% (active)	-25.9% (active)	1% (active)	25.8%	9.81% (active)	1.02% (active)	1.1% (active)	-2.22% (active)
COc1cccc(CNc2c3ccccc3nc3ccccc23)c1OC	19.8%	68%	34.5%	37.6%	55.8%	51.3%	13%	66.1%	79.2%	36.3%	25.2%	59.5%	21.1%	33.7%	-4.13% (active)	39.5%	35.5%	30.9%	17.9%
COc1cc2c(cc1OCCCN1CCN(C(=S)SCCC(C#N)(c3ccccc3)c3ccccc3)CC1)N=C[C@@H]1CCCN1C2=O	-89.5% (active)	-91.5% (active)	-95.7% (active)	-34.9% (active)	-100% (active)	-72% (active)	-100% (active)	-82.6% (active)	-80% (active)	-95.6% (active)	4.62% (active)	-59.7% (active)	-46.1% (active)	-44.1% (active)	-100% (active)	-35% (active)	-44.4% (active)	-43.9% (active)	-8.92% (active)
C=C1C(=O)O[C@H]2[C@H]1CC/C(CNC(=O)Cc1c[nH]c3ccccc13)=C\CC[C@@]1(C)O[C@@H]21	15.6%	73.9%	43.9%	49.9%	42.1%	-23.5% (active)	-75.3% (active)	-29.9% (active)	33.5%	79.3%	34.9%	-35.9% (active)	3.84% (active)	14.7%	41.2%	-35.9% (active)	57.5%	13.9%	-4.65% (active)
